# A selection: hits, their analogues and other compounds. The true share with any hit is near 0.93%.
# HEK293 tox: cytotoxicity counter-screen for GLP-1 receptor inverse agonists | HEK293 cAMP-luciferase reporter cells, luminescence, 24 h | 410,000 tested, 0.13% active | Potency, µM (top dose mostly 38.3 µM), inactives show at the highest dose activity change, negative = inhibition, actives largely listed as inhibitors;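 also: loss of luciferase light is scored as toxicity; potency is read from the fitted curve at half-maximal effect; % is scaled to controls: 0 for no effect and ±100 for the full control effect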
#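 Seeding density was 200 cells/uL; after overnight-length (12 h) culture, 23 nL compounds went on for 24 h at 37 °C. Readout used a luciferase detection reagent, luminescence taken after 12 min at room temperature.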
# TRHR ag: activates the human TRH receptor. P34981. TRHR cells, calcium flux fluo-8, FDSS agonist mode. activation, % at 2 µM. 360,000 tested, 0.18% active. AID 493084; in the data active = activation above about 30%; also: 0% is about no effect
#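 Agonist-mode FDSS calcium read (Ex 480/Em 530, 1 s cycles) in 1536-well TRHR cells with fluo-8 dye, after 10-cycle baseline and 23 nL compound addition; TRH at EC20 (10 nM final) added afterwards for the enhancer phase.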
# PTHR1 agonist: PTHR1 (human) receptor agonism | Q03431 | 410,000 tested, 0.075% active | AID 743266 | HEK293 GP2 PTHR1 cells, GloSensor cAMP luminescence, 1 h | Potency, µM (titrated, usually from 115 µM), inactives show at the top dose activation, usual class: activators; also: potency is read from the fitted curve at half-maximal effect; nearly all actives have a fitted effect of over 55% in size
# Target sequence (Q03431 whole entry, looked up): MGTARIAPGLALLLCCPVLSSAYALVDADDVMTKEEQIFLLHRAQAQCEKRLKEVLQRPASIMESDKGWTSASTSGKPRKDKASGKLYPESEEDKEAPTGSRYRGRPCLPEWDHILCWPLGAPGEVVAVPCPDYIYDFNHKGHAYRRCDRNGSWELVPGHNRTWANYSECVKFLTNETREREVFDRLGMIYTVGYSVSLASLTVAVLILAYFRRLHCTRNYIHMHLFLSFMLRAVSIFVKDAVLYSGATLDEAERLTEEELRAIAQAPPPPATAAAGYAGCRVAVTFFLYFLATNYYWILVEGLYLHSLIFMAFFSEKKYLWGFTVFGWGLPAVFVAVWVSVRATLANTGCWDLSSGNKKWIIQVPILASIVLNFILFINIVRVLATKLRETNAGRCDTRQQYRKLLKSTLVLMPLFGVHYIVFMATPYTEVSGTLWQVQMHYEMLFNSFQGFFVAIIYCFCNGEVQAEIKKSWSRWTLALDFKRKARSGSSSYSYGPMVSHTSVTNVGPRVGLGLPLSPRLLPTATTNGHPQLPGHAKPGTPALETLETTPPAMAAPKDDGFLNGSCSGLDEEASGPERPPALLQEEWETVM
#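 HEK-293-derived GP2 cells expressing PTHR1 and a GloSensor cAMP reporter, 3,000/well, plated overnight, given luciferin plus IBMX (each 0.5 mM as added) for 1 h at 37 °C, then compound for 1 h at 37 °C. Luminescence was read after 15 min at room temperature.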
# TRPML1 agonist: human mucolipin-1 channel agonism; Q9GZU1; TRPML1-expressing cells, Ca2+ dye fluorescence, FDSS; activation, % (concentration not given with the values); 410,000 tested, 0.12% active; in the data active = activation above about 50%; inconclusive = mostly about 30% to 49%; also: 0% is about no effect
#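 Tet-induced TRPML1-DL cells, 1,500 per well, cultured overnight, were loaded with a no-wash Ca2+ dye for 45–90 min. Calcium fluorescence was recorded on the FDSS for 110 s after compound addition, before the EC80 agonist (4 uM 54-4) was added.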
# TRHR enhancer: allosteric enhancers of human TRH receptor; P34981; enhancement, % at 2 µM; 360,000 tested, 0.66% active; AID 493056; TRHR cells, fluo-8 calcium fluorescence, EC20 TRH enhancement; in the data active = enhancement above about 30%; also: 0% is about no effect
#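 Enhancer read-out: after compound pinning and an initial kinetic agonist-mode read, an EC20 of TRH (10 nM final) was injected and fluo-8 calcium signal (Ex 480/Em 530) followed at 1 s/cycle for 100 cycles in TRHR-expressing cells.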
# TRPML1 inh: inhibitors of human TRPML1 channel; Q9GZU1; TRPML1-inducible cells, Ca2+ dye fluorescence, FDSS; stronger effect = lower value; inhibition of EC80 agonist-evoked calcium signal; activity change, negative = inhibition, % (concentration not given with the values); 390,000 tested, 0.02% active; AID 624415; in the data active = activity change below about -50%; inconclusive = between about -30% and that limit;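 also: stimulus is agonist 54-4 at its EC80 concentration; % is scaled to controls: 0 for no effect and ±100 for the full control effect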
#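 Calcium fluorescence in TRPML1-DL cells induced overnight with Tet: a 110 s read after compound pin addition, then a 110 s antagonist read after challenge with 54-4 at 4 uM final (EC80).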
# * = called active by the depositor; i = inactive; ? = inconclusive; nt = no result given; [ ] = another dose, or the depositor's remark. Unless noted, calls follow the shape of the dose curve; as a rule, active = well fitted curve in the direction sought with a large enough effect; inconclusive = small, poorly fitted or top-dose-only effect, or another doubt; inactive = no such curve, though single readings can be large; an effect the other way counts as inactive or inconclusive.
SMILES,HEK293 tox,TRHR ag,PTHR1 agonist,TRPML1 agonist,TRHR enhancer,TRPML1 inh
COc1cccc(Cn2cc(N)cn2)c1,-6%,0,i,1,32*,2
CCOc1ccc(NC(=O)CCCN2C(=S)NC(C)(C)CC2C)cc1 (centres undefined),12%,0,i,0,6,-3
COc1ccc(Cn2nnnc2C(c2ccccn2)N2CCN(c3cc(Cl)ccc3C)CC2)cc1 (centres undefined),0%,2,2%[57.5 µM],74*,1,-14
COc1ccc(C(=O)NCC(=O)OCC(=O)N2CCCc3ccccc32)cc1,14%,0,i,1,37*,21
CCCCN(CCCN)c1ccc(Br)cn1,nt,nt,nt,-1,nt,nt
Cc1cccc(C)c1NC(=O)c1cccc(N2C(=O)C3CCC(C)CC3C2=O)c1 (centres undefined),-1%,0,-10%,0,2,-1
Cc1ccc(/C=N\NC(=O)Cn2nnc3ccccc32)o1,-14%,0,i,3,33*,0
O=C(Nc1nnc(CCc2ccccc2)s1)C1CCN(C(=O)c2ccco2)CC1,nt,nt,nt,-1,nt,nt
CCOCCCNCc1ccc(OC)cc1,-23%,0,i,0,9,-12
COc1ccc(NC(=O)CN(C)C(=O)c2ccccc2OC)cc1,0%,1,i,-1,35*,-2
Cn1c(CCNC(=O)c2ccccc2)nc2cc(NC(=O)C3CCCCC3)ccc21,-55%,-1,i,0,7,-9
CCN(CC)CCCNC(=O)c1ccc2c(c1)NC(=O)C(CS(=O)(=O)Cc1cccc(Br)c1)N2 (centres undefined),-2%,0,16µM*,0,4,0
CC(=NNC(=O)Cn1ccc(C(F)(F)F)n1)c1ccc(-n2ccnc2)cc1,-7%,nt,-30%,1,nt,1
CCCCCCc1cc2cc(-c3nnc(-c4ccccc4O)o3)c(=O)oc2cc1O,134%,147*,i,?,51*,25
Cc1sc2ccccc2[n+]1C,nt,nt,nt,2,nt,nt
Cc1ccc(S(=O)(=O)Nc2cc(C(F)(F)F)ccc2N2CCOCC2)cc1,-26%,0,i,?,33*,12
O=c1oc2c(O)cccc2cc1-c1nc2ccccc2[nH]1,i,199*,-25%,-1,48*,-1
CCc1sc(-c2cc3cccc(OC)c3oc2=O)nc1-c1ccccc1,nt,nt,nt,0,nt,nt
Cc1cc(C(=O)OCC(=O)N(C)c2ccccc2)ccc1[N+](=O)[O-],-4%,-1,-31%,0,35*,15
COc1cc2nc(N3CCCCC3)nc(NC(C)C)c2cc1OC,nt,nt,nt,-1,nt,nt
Clc1ccc(Cn2cc3c(n2)-c2cc4ccccc4n2C3)cc1,nt,nt,nt,-1,nt,nt
O=C(COc1ccccc1C(=O)OCC(=O)N1CCOCC1)Nc1ccc(Br)cc1,nt,nt,nt,0,nt,nt
O=C(CCc1nc2ccccc2c(=O)[nH]1)Nc1ccc(N2CCCCC2)cc1,-1%[7.66 µM],0,6%,0,3,17
NC(=S)N=Nc1c(O)n(CCCl)c2ccc(Cl)cc12,1.3µM*,-1,-15%,0,2,6
O=[N+]([O-])c1ccc2nc(CO)[nH]c2c1,nt,nt,nt,0,nt,nt
CCCCCCc1cc2cc(-c3nnc(-c4ccccc4OC)o3)c(=O)oc2cc1O,388%,148*,-24%,?,-14,-26
CCOC(=O)c1ccc(-c2ccc(/C=C(\C#N)c3nc4ccc(C)cc4[nH]3)o2)cc1,44%,120*,-14%,51*,2,-29
Cc1cnccc1/C=C/c1ccc(N)cc1,nt,nt,nt,5,nt,nt
CN(C)c1ccc(/C=C/c2sc3ccccc3[n+]2Cc2ccccc2)cc1,nt,nt,nt,1,nt,nt

# Source: PubChem BioAssay (National Center for Advancing Translational Sciences (NCATS))
